Consider 34 compounds from PubChem BioAssay (NCATS).

Records with an inconclusive call do not appear. Active and inactive are the calls of the source. Calls come from the whole dose curve; as a rule, active = well fitted cell-killing curve with a large enough effect; inconclusive = small, poorly fitted or top-dose-only effect; inactive = flat fitted curve, though single readings scatter.
Potency is the fitted concentration of half-maximal effect.

A short description of this test: qHTS of pediatric cancer cell lines to identify multiple opportunities for drug repurposing: Primary screen for BT-12 cells (AID 1347101).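 For activity change, negative = cytotoxic: plate controls were DMSO for no effect and bortezomib positive control for full effect.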 Note: nearly all actives have a fitted effect of over 25% in size. As to conditions: BT-12 viability, CellTiter-Glo luminescence, 48 h; series mostly up to 57.3 µM; activity change, negative = cytotoxic: at the top concentration. The method, boiled down: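 Cells (500-1,000/well) rested 5 h, then received compounds for 48 h; metabolically active cells were measured by CellTiter-Glo luminescence. Final concentrations spanned up to 46 µM (MIPE, 11-point) or 0.59 nM-46 µM (NPC, 8-point) in primary screens, 11-point in follow-ups.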
For the compound `CCCOC(=O)c1ccc(O)cc1`, the “activity change, negative = cytotoxic” value is -19.8% [at 116 µM] (inactive).

Turning to `O=C(O)Cc1cccc(-c2cc(CCCCCCc3ccc(O[C@H]4O[C@H](CO)[C@@H](O)[C@H](O)[C@@H]4O)c(-c4cccc(CC(=O)O)c4)c3)ccc2O[C@H]2O[C@H](CO)[C@@H](O)[C@H](O)[C@@H]2O)c1`, the activity change, negative = cytotoxic is 15.7% [at 0.745 µM] (inactive).

Consider `O=C(O)/C=C\C(=O)O`, for which the “activity change, negative = cytotoxic” value was 6.7% (inactive).

Turning to `CC(C(=O)O)c1ccc2c(c1)[nH]c1ccc(Cl)cc12` (centres undefined), the “activity change, negative = cytotoxic” value is 0.939% (inactive).

As to `O=C(CCN1CCN(CCO)CC1)N1c2ccccc2Sc2ccc(C(F)(F)F)cc21`, the “activity change, negative = cytotoxic” value was -1.66% (inactive).

For `c1ccc2sc(SN3CCOCC3)nc2c1`, the “activity change, negative = cytotoxic” value was 3.87% (inactive).

Consider `O=C(OCc1ccccc1)c1ccccc1`, for which the “activity change, negative = cytotoxic” value is 8.66% (inactive).

For the compound `Nc1c(CC(=O)O)cccc1C(=O)c1ccc(Br)cc1`, the “activity change, negative = cytotoxic” value is 6.88% (inactive).

Regarding `CC(=O)c1ccc(OCC(=O)N2CCCCC2)cc1`, the “activity change, negative = cytotoxic” value is 11.7% (inactive).

Regarding `CNC(=O)c1c(I)c(NC(=O)CCCCC(=O)Nc2c(I)c(C(=O)O)c(I)c(C(=O)NC)c2I)c(I)c(C(=O)O)c1I`, the “activity change, negative = cytotoxic” value is 3.45% (inactive).

For `O=C(O)c1cc(O)c(O)c(O)c1`, the “activity change, negative = cytotoxic” value was -3.05% (inactive).

With `C=CCCCCCCCCC(=O)O`, the “activity change, negative = cytotoxic” value was 5.07% (inactive).

`Cc1ccc(C(=O)c2ccc(CC(=O)O)n2C)cc1`: the “activity change, negative = cytotoxic” value was 3.92% (inactive).

On to `Nc1cc(-c2ccncc2)c[nH]c1=O`, for which the “activity change, negative = cytotoxic” value is 9.48% (inactive).

Regarding `COc1ccnc2c1CCCCC2S(=O)c1nc2ccccc2[nH]1` (centres undefined), the “activity change, negative = cytotoxic” value was 3.53% (inactive).

In the case of `N=C(N)N`, the “activity change, negative = cytotoxic” value is 11.3% (inactive).

For the compound `O=Cc1ccc(O)c(O)c1O`, the “activity change, negative = cytotoxic” value was -5.55% (inactive).

`CCCCCCCC/C=C/C(=O)O`: the “activity change, negative = cytotoxic” value was -5.25% (inactive).

Regarding `Nc1ccc(C(=O)O)c(O)c1`, the “activity change, negative = cytotoxic” value was 4.73% (inactive).

Turning to `CC1(C)S[C@@H]2[C@H](NC(=O)[C@H](N)c3ccccc3)C(=O)N2[C@H]1C(=O)O`, the “activity change, negative = cytotoxic” value is 11.4% (inactive).

Consider `CN(C)[C@@H]1C(=O)C(C(=O)NCN2CCCC2)=C(O)[C@@]2(O)C(=O)C3=C(O)c4c(O)cccc4[C@@](C)(O)C3C[C@@H]12` (some centres undefined), for which the “activity change, negative = cytotoxic” value was 2.92% (inactive).

As for `CCCCCCCCCCCCOCCO`, the “activity change, negative = cytotoxic” value is 2.15% (inactive).

On to `CC(=O)SCC(CC(=O)c1ccc(C)cc1)C(=O)O` (centres undefined), for which the “activity change, negative = cytotoxic” value was 6.03% (inactive).

With `O=C(O)c1ccccc1Nc1cccc(C(F)(F)F)c1`, the “activity change, negative = cytotoxic” value was 5.23% (inactive).

Consider `CCOc1ccc2nc(S(N)(=O)=O)sc2c1`, for which the “activity change, negative = cytotoxic” value is -1.6% (inactive).

Take `CCCSc1ccc2nc(NC(=O)OC)[nH]c2c1`: the Potency is 2.76 µM (active).

Take `Cc1c(Nc2ncccc2C(=O)O)cccc1C(F)(F)F`: the “activity change, negative = cytotoxic” value is -11.8% (inactive).

With `O=C(/C=C/c1ccccc1)NCCO`, the “activity change, negative = cytotoxic” value was 13.9% (inactive).

For the compound `CCOC(=O)c1ccccc1O`, the “activity change, negative = cytotoxic” value is 5.9% (inactive).

Take `COc1cc2c3cc1Oc1cc(ccc1O)C[C@@H]1c4c(cc(OC)c(O)c4Oc4ccc(cc4)C[C@@H]3N(C)CC2)CC[N+]1(C)C`: the “activity change, negative = cytotoxic” value was -6.97% (inactive).

Consider `O=C(O)Cc1ccc2c(c1)C(=O)c1ccccc1CO2`, for which the “activity change, negative = cytotoxic” value is 13.4% (inactive).

On to `Cc1c(N)c(=O)n(-c2ccccc2)n1C`, for which the “activity change, negative = cytotoxic” value was -6.37% (inactive).

Regarding `CC(C)(C)c1nnc(NS(=O)(=O)c2ccc(N)cc2)s1`, the “activity change, negative = cytotoxic” value is 2.74% (inactive).

On to `CN1CCN(c2cc3c(nn2)Oc2ccccc2N3C)CC1`, for which the “activity change, negative = cytotoxic” value is 6.16% [at 20.1 µM] (inactive).
